Reference: ChEMBL document CHEMBL1961873, “Compounds: GSK PKIS; Assays: Nanosyn kinase panel” (2012)

The molecules below were run against cAMP-dependent protein kinase catalytic subunit alpha (Homo sapiens) (UniProt P17612). Conditions: at 1 µM.
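Note: mean percent inhibition of PKA.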

In order of falling inhibition:
1. Cc1ccc(O)cc1Nc1ccnc2ccc(S(C)(=O)=O)cc12  11.9%
2. Nc1nccc(-c2c(-c3ccc(F)cc3)ncn2CCCN2CCOCC2)n1  9.33%
3. CCOc1nccc2c1nc(-c1nonc1N)n2CC  9.17%
4. [O-][S+]1CCN(Cc2ccc(-c3ccc4ncnc(Nc5ccc(OCc6ccccc6)c(Cl)c5)c4c3)o2)CC1  7.99%
5. CCn1c(-c2nonc2N)nc2ccc(F)cc21  6.34%
6. CN1CCN(C(=O)c2ccc(NC(=O)Nc3ccc(N(C)c4ccnc(Nc5ccc(CS(C)(=O)=O)cc5)n4)cc3)cc2)CC1  4.5%
7. Cc1ccc2c(-c3ccnc(Nc4cccc(C(F)(F)F)c4)n3)c(-c3ccccc3)nn2n1  4.26%
8. NS(=O)(=O)c1ccc(N/N=C2\C(=O)Nc3ccc(Cl)cc32)cc1  4.12%
9. O=C1Nc2ccccc2/C1=C/Nc1ccc2[nH]c(=O)[nH]c2c1  4.1%
10. NS(=O)(=O)c1cccc(-c2cc3ccncc3cc2OCc2ccccc2)c1  3.34%
11. CN(C)CCCn1c(-c2nonc2N)nc2cnccc21  3.18%
12. Nc1nccc(C#Cc2cncnc2Nc2ccc(OCc3cccc(F)c3)c(Cl)c2)n1  2.74%
13. COc1ccc(-c2nn3ncccc3c2-c2ccnc(Nc3cccc(C(F)(F)F)c3)n2)cc1  2.61%
14. CCCN1CCCC(c2ccc(Nc3nc(Nc4cc(F)ccc4C(N)=O)c4cc[nH]c4n3)c(OC)c2)C1 (centres undefined)  2.23%
15. Cc1nc(-c2ccccc2)n2nc(NCCCN3CCOCC3)ncc12  2.12%
16. CN(c1ccc(NC(=O)Nc2ccc(OC(F)(F)F)cc2)cc1)c1ccnc(Nc2cccc(S(N)(=O)=O)c2)n1  2.04%
17. OCc1ccc(-c2nc(-c3ccccn3)c(-c3ccc4c(c3)OCO4)[nH]2)cc1  1.95%
18. Cc1cc(Cl)cc2c1NC(=O)C2=NNc1ccc(S(N)(=O)=O)cc1  1.37%
19. Cc1ccc2c(c1)/C(=N/Nc1ccc(S(N)(=O)=O)cc1)C(=O)N2  1.28%
20. Cc1cc(O)cc(C)c1/C=C/c1cncc(C(=O)N(C)C)c1  0.93%
21. N#Cc1c(NC(=O)c2ccccc2F)sc2c1CCCC2  0.91%
22. COC(=O)c1ccc2c(c1)C(=Cc1cc(Br)c(O)c(Br)c1)C(=O)N2  0.85%
23. CCS(=O)(=O)c1ccc(OC)c(Nc2nccc(N(C)c3ccc4c(C)n[nH]c4c3)n2)c1  0.84%
24. NC(=O)c1cccc(Nc2nccc(Nc3cccc(F)c3)n2)c1  0.76%
25. NS(=O)(=O)c1ccc(-c2cc3ccncc3cc2OCc2ccccc2)cc1  0.52%
26. CS(=O)(=O)CCNCc1nc(-c2ccc3ncnc(Nc4ccc(OCc5cccc(C(F)(F)F)c5)cc4)c3c2)cs1  0.51%
27. CC(C)c1ccc2c(c1)NC(=O)/C2=N/Nc1ccc(S(N)(=O)=O)cc1  0.47%
28. Cc1ccc(C(=O)NC2CC2)cc1-c1ccc2[nH]ncc2c1  0.47%
29. Cc1ccc(NC(=O)CC2CC2)cc1-c1ccc(C(=O)NCC2CC2)cc1  0.41%
30. O=C(Nc1ccc(Oc2ccc3[nH]c(NC(=O)c4ccco4)nc3c2)cc1)Nc1cc(C(F)(F)F)ccc1F  0.09%
31. Cc1ccc(Nc2ccnc(Nc3cccc(C(N)=O)c3)n2)cc1O  -0.05%
32. COc1cc2ncnc(Nc3ccc4c(cnn4Cc4ccccc4)c3)c2cc1OC  -0.11%
33. C[C@@H](Oc1cc(-n2cnc3ccc(OC[C@@H](O)CO)cc32)sc1C(N)=O)c1ccccc1Cl  -0.61%
34. COc1cccc(-n2ncc3c(N/N=C/c4ccc(S(C)(=O)=O)cc4)ncnc32)c1  -0.93%
